Values joined by “and” are separate entries in the source; they are usually repeats but may differ in a detail not shown here. Identical values can stand only once. Among all 4,400 compounds or so, about 390 (8.9%) showed an effect of 50% or more. Shown is part of a subset that was picked to be rich in strong results.
System: Trypanosoma brucei
Assay: DNDI: Inhibition of Human African Trypanosomiasis, SBRI 427, in vitro at 2 ug.mL-1
Assay type: functional

| SMILES | % inhibition |
| --- | --- |
| COc1ccc(Oc2nc(C)ccc2/C(=N/O)NC2CCc3ccccc32)cc1 (stereo not drawn) | 23% |
| CCOc1ccccc1CN/C(=N\O)c1cccnc1Oc1ccccc1SC | 100% |
| CCOc1cccc(-c2nc(CN3CCN(c4ccccc4)CC3)co2)c1 | 17% |
| CC1CC(C)CN(/C(=N\O)c2cccnc2Oc2c(F)cccc2F)C1 (stereo not drawn) | 28% |
| Cc1cn(Cc2coc(-c3cccc(F)c3)n2)c(-c2ccccc2)n1 | -9% |
| COc1cc(-c2nc(CN(C)CCc3ccccn3)co2)cc(OC)c1OC | -7% |
| Brc1ccc(-c2nc(CN3CCCCCC3)co2)cc1 | 72% |
| Clc1ccccc1-c1nc(CN2CCCCCCC2)co1 | 14% |
| CCOc1ccccc1CN/C(=N\O)c1cccnc1Oc1cc(C)cc(C(C)C)c1 | -4% |
| Cc1cc(Oc2ccc(/C(=N/O)NCc3cc(F)ccc3F)cn2)cc(C(C)C)c1 | -14% |
| CCC(NCc1coc(-c2ccc(Br)cc2)n1)c1ccccc1 (stereo not drawn) | -22% and -13% |
| Cc1cccc(-c2nc(CN3CCN(c4cc(C)nc5ccccc45)CC3)co2)c1 | 27% |
| Cc1cccc(-c2nc(Cn3nc(N)cc3C)co2)c1 | 9% |
| COCC(C)N/C(=N\O)c1ccnc(Oc2cccc(F)c2)c1 (stereo not drawn) | 8% |
| Cc1ccc(Oc2nc(C)ccc2/C(=N/O)NCc2cccs2)cc1 | 16% |
| O/N=C(\NCC1CCCCC1)c1ccc(Oc2ccc3ccccc3c2)nc1 | 6% |
| CC(C)(C)CN/C(=N\O)c1ccnc(Oc2ccc(F)c(Cl)c2)c1 | 96% |
| CCOC(=O)C1CCCCN1Cc1coc(-c2ccc(O)cc2)n1 (stereo not drawn) | -1% |
| FC(F)(F)c1ccc(CNCc2coc(-c3cccc4ccccc34)n2)cc1 | 3% |
| CSCCN/C(=N\O)c1ccc(C)nc1Oc1ccc2ccccc2c1 | 7% |
| CCCCCC(C)NCc1coc(-c2ccc(OC)cc2)n1 (stereo not drawn) | 23% |
| CN(Cc1ccco1)/C(=N\O)c1ccc(Oc2cc(Cl)ccc2Cl)nc1 | -12% |
| O/N=C(/c1ccc(Oc2ccc(Cl)cc2)nc1)N1CCC2CCCCC2C1 (stereo not drawn) | 99% |

| SMILES | % inhibition |
| --- | --- |
| Cc1nccn1/C(=N\O)c1cccnc1Oc1ccccc1 | 10% |
| CCOc1ccc(-c2nc(CN(C)C3CCCCC3)co2)cc1 | 5% |
| C=COCCCNCc1coc(-c2ccc(OC)cc2)n1 | -2% |
| CCOc1ccccc1-c1nc(CN2CCN(C(c3ccccc3)c3ccccc3)CC2)co1 | 5% |
| O/N=C(/c1ccc(Oc2cccc3c2CCCC3)nc1)N1CCN(c2ccc(F)cc2)CC1 | 26% |
| COc1cccc(-c2nc(Cn3ccnc3C=O)co2)c1 | 84% |
| FC(F)(F)c1ccc(-c2nc(CN3CCC4(CC3)OCCO4)co2)cc1 | -8% |
| CCCCC(CC)CNCc1coc(-c2ccccc2Br)n1 (stereo not drawn) | 8% |
| Cc1ccc(/C(=N/O)NC2CC2)c(Oc2ccc3ccccc3c2)n1 | 16% |
| c1ccc2c(CNCc3coc(-c4cccc5ccccc45)n3)cccc2c1 | 14% |
| Cc1ccc(/C(=N/O)NC(C)C)c(Oc2cccc(C(C)C)c2)n1 | 7% |
| Cc1ccc(-c2nc(CNc3ccccc3C)co2)cc1 | -4% |
| Cc1ccc(/C(=N/O)NC2CCCC2)c(Oc2cccc(C(C)C)c2)n1 | 3% |
| CC(C)(C)c1ccc(-c2nc(CNCC3CC3)co2)cc1 | 99% |
| CC(C)Oc1ccccc1Oc1ncccc1/C(=N/O)NC1CCCCC1 | 99% |
| COc1cccc(CN/C(=N\O)c2cccnc2Oc2c(F)cccc2F)c1 | 17% |
| CCN(/C(=N\O)c1cccnc1Oc1ccc2c(c1)CCCC2)C(C)C | 3% |
| COCC(C)N/C(=N\O)c1ccc(Oc2cc(C)cc(C)c2)nc1 (stereo not drawn) | 1% |
| CCOc1ccc(-c2nc(CNCC(C)(C)CN(C)C)co2)cc1 | 39% |
| COC(=O)C1CCN(/C(=N\O)c2ccc(C)nc2Oc2ccc3ccccc3c2)CC1 | 19% |
| Cc1ncn(Cc2coc(-c3ccc(Br)cc3)n2)c1C=O | 10% |
| Cc1cc(C)cc(CN/C(=N\O)c2cccnc2OCC(C)C)c1 | 92% |
| CC(C)COc1ncccc1/C(=N/O)NCc1ccccc1 | 37% |

| SMILES | % inhibition |
| --- | --- |
| O/N=C(/c1ccc(Oc2cccc(F)c2)nc1)N1CCN(c2ccccc2)CC1 | 2% |
| CN(Cc1coc(-c2ccc(C(F)(F)F)cc2)n1)Cc1ccco1 | 18% |
| CC(C)N1CCN(/C(=N\O)c2cccnc2Oc2cccc(C(F)(F)F)c2)CC1 | 101% |
| COC(=O)C1CCN(/C(=N\O)c2cccnc2Oc2ccccc2SC)CC1 | 18% |
| O=Cc1nccn1Cc1coc(-c2ccc(F)cc2)n1 | -8% |
| C#CCNCc1coc(-c2cccc(C)c2)n1 | 24% |
| c1ccc(-c2nc(CNCC3CC3)co2)cc1 | 28% |
| Fc1ccc(N2CCN(Cc3coc(-c4ccc(Cl)cc4Cl)n3)CC2)cc1 | 14% |
| COc1ccc(NCc2coc(-c3ccc(F)cc3)n2)cc1 | -3% |
| Cc1ccc(-c2nc(CN(C)C(C)(C)C)co2)cc1 | 22% |
| Cc1ccc(Oc2ncccc2/C(=N/O)N2CCCC2)c2c1CCC2 | -1% |
| FC(F)(F)c1ccc(-c2nc(Cn3ccnc3)co2)cc1 | -3% |
| COc1cc(C)ccc1Oc1nc(C)ccc1/C(=N/O)NCC(C)(C)C | 99% |
| CN(Cc1coc(-c2ccc(Br)cc2)n1)Cc1ccco1 | 29% |
| Cc1ccc(/C(=N/O)NCCC2CCCN2C)c(OCc2ccccc2)n1 (stereo not drawn) | 22% |
| CCN(C)Cc1coc(-c2cccc(F)c2)n1 | -10% |
| CSCCN/C(=N\O)c1cccnc1Oc1cccc2ccccc12 | 11% |
| CCOc1ccc(-c2nc(Cn3nc(N)cc3C)co2)cc1 | 99% |
| CCC(C)(C)N/C(=N\O)c1ccc(Oc2ccc3oc4ccccc4c3c2)nc1 | 97% |
| O/N=C(\NCc1cc(F)ccc1F)c1cccnc1Oc1ccc(Cl)cc1 | 12% |
| Cc1ccc(Oc2ncccc2/C(=N/O)NCC2CC2)c2c1CCC2 | 99% |
| O/N=C(/c1cccnc1OCc1cccc(F)c1)N1CCCc2ccccc21 | -2% |

Reference: ChEMBL document CHEMBL1857833, “Screening and optimization of specific chemical series against human African Trypanosomiasis (HAT)”
